Bioassay records: PubChem, Broad Institute
aSyn 5UTR act: Activators via SNCA 5'UTR binding, MLPCN; activity score, % (tested at 7.5 µM), hits read low; alpha-synuclein 5'UTR reporter, activators screen; AID 1814; actives 7.1% (n = 300,000); in the data active means activity score below about -60%
* hit, by the source's call. The list is a sample of the results.

SMILES	aSyn 5UTR act
COc1ccccc1Nc1nc2ccccc2n1C	-121.7*
CC(C)c1ccc(C(=O)N/N=C/c2cccc(Cl)c2Cl)cc1	-65.5*
COc1ccc(-c2ccc(/C=C3/C(=N)N4C=CSC4=NC3=O)o2)c([N+](=O)[O-])c1	-116.4*
O=C(COC(=O)c1cccc(O)c1)c1ccccc1	-69.5*
Cc1cc(OCc2cc(C(=O)N(C)Cc3ccccn3)no2)cc(C)c1Cl	-76.9*
O=C(Nc1nccs1)OCc1ccccc1	-80.1*
Cc1cnc(NC(=O)CC(C)c2ccccc2)s1 (centres undefined)	-196.5*
N#Cc1c(NC(=O)c2ccccc2)sc2c1CCC2	-287.9*
Cc1[nH]nc(Nc2ccccc2)c1[N+](=O)[O-]	-72.4*
CC(C)(C)c1csc(NC(=O)c2cccs2)n1	-83.7*
COc1ccc2[nH]c(N=Nc3ccccc3C)c(O)c2c1	-207.4*
Cc1c2ccccc2nc2c(F)c(N(C)C)c(F)c(F)c12	-77.8*
O=C(CN1CCOCC1)Nc1ccc(-c2nc3ccccc3[nH]2)cc1	-110.6*
COc1ccccc1C(=O)NNC(=O)c1cccc(Cl)c1	-65.9*
Cc1ccccc1/C(N)=N/OC(=O)/C=C/c1ccccc1	-177.9*
OC(CNCCc1ccccc1)COc1ccc(OCC(O)CNCCc2ccccc2)cc1 (centres undefined)	107.5
O=C(Nc1nc(-c2ccc(Cl)s2)cs1)c1cccs1	-276.1*
Cc1ccc(NC(=O)/C=C/c2ccc([N+](=O)[O-])s2)c(C)c1	-93.0*
CCC1=Nc2cc(C(=O)NCC3CCCO3)ccc2Sc2ccc(Cl)cc21 (centres undefined)	-73.7*
CC(=O)Nc1ccc(NC(=O)CSc2ccc(-c3ccc4c(c3)OCO4)nn2)cc1	-65.7*
Cn1c(CN2CCCC2)nc2cc(NC(=O)c3ccco3)ccc21	-115.8*
O=C(Nc1ccc(Cl)cc1)OCc1cncs1	-118.5*
CCOc1ccc(OCc2ccc(C(=O)N/N=C(\C)c3ccccn3)cc2)cc1	64.2
c1ccc(CCc2nc(-c3ccccc3)no2)cc1	-192.0*
COc1ccc(C(=O)COC(=O)c2cccnc2Cl)c(OC)c1	-144.2*
SMILES	aSyn 5UTR act
Cc1cc(-c2ccccc2)nc(N/N=C/c2ccccc2F)n1	-159.9*
Cc1ccc(NC(=O)c2cc3ccccc3o2)nc1	-94.6*
CC(=O)Nc1ccc(NC(=O)c2sc3nc4n(c(=O)c3c2C)CCCCC4)cc1	76.3
COc1ccc(-c2nnc(N(C)C(=O)C3CCCO3)s2)cc1 (centres undefined)	-86.6*
CCN(CC)c1ccc(/C=N/Nc2nc3ccccc3[nH]2)c(O)c1	84.5
Cc1occc1C(=O)N=Nc1c(O)[nH]c2ccc(Br)cc12	-237.1*
CC(C)C[C@H]1CN=C(Nc2ccccc2)N1CCCC1CCCCC1	-69.5*
COc1cccc(-c2ccc3c(N)c(C(=O)NC4CC4)sc3n2)c1	-76.4*
Cc1ccc(N(O)C(=O)NCCCCNC(=O)N(O)c2ccc(C)cc2)cc1	-97.2*
COc1ccc(OC)c2c1sc(=NC(=O)C1COc3ccccc3O1)n2C (centres undefined)	-128.4*
O=C(c1cc(-c2ccco2)on1)N1CCCc2ccccc21	-68.8*
COc1cc(C(=O)NC(=S)N(CCc2ccccc2)CCc2ccccc2)cc(OC)c1OC	69.2
CC1CN(C(=O)c2ccc(-c3ccccc3Cl)o2)CC(C)O1 (centres undefined)	-64.4*
COC(=O)c1c(NC(=O)CCl)sc(C(=O)N2CCOCC2)c1C	-82.8*
COc1nc(-c2ccccc2)ccc1-c1noc(-c2ccccc2)n1	-93.7*
CC(=O)c1sc(NC(=O)c2ccc(C)c(C)c2)nc1C	-86.3*
CN(/N=C/c1cccnc1)c1cnc2ccccc2n1	-139.2*
Cc1ccc(NC(=O)Nc2cnccn2)cc1	-118.3*
C=CCN(C(=O)c1oc2c(Cl)cc(C)cc2c1C)C1CCS(=O)(=O)C1 (centres undefined)	-70.8*
CCc1ccc(NC(=O)CSc2nnnn2C)cc1	-131.8*
COc1ccc(NN=Nc2ccc([N+](=O)[O-])cc2)cc1	-239.6*
CCc1cc2c(C)ccc(C)c2nc1SCC(=O)Nc1cc(C)on1	55.1
COc1ccc(-c2csc(NCc3ccco3)n2)cc1	-160.1*
Nc1c(Cl)ncnc1N/N=C/c1ccnc2ccccc12	-68.0*
C/C=C/c1ccc(OCCOc2cc(C=O)ccc2OC)c(OC)c1	-104.6*
SMILES	aSyn 5UTR act
CC(C)(C)C(=O)[C@H]1[C@H](c2ccccc2)[C@@]2(N=C(c3ccccc3)OC2=O)C2c3ccccc3C=NN21 (some centres undefined)	-83.2*
Cc1cc(C(=O)CSc2ccc3c(c2)OCCO3)c(C)n1C1CC1	-125.9*
Cc1ccc2cc(NC(=O)Cc3ccccc3)ccc2n1	-127.4*
CCOC(=O)c1cc2nc(Nc3ccc(OC)cc3)sc2s1	-83.2*
N/C(Cc1cccc2ccccc12)=N\OC(=O)Cc1cccs1	-117.5*
COc1ccc(-c2nc3ccc([N+](=O)[O-])cc3[nH]2)cc1	-63.4*
Cc1ccccc1-c1noc(-c2ccc(O)cc2)n1	-225.7*
COC(=O)CCn1nnc(-c2ccc(C(C)C)cc2)n1	119.1
CC(C)CCNC(=O)c1ccccc1NC(=O)C1=CSCCO1	-119.0*
O=C(NCC1CCCO1)c1sc2ccccc2c1Cl (centres undefined)	-105.6*
CC(=O)Nc1ccccc1C(=O)C(=O)Nc1ccc(Cl)cc1	-105.8*
COc1ccc2c(c1)S/C(=C\C(=O)c1ccncc1)N2C	-165.2*
O=C(/C=C/c1c(F)cccc1Cl)Nc1nc2ccccc2[nH]1	-313.8*
O=C(Nc1ccccc1)NC1CCCCC1	-66.4*
COc1ccc2nc(SCC(=O)N3CCCCC3)c(C#N)cc2c1	-107.1*
CCOC(=O)c1cnc(Nc2nc3ccccc3o2)nc1C	85.9
Cc1nc2ccc(N)cc2c(=O)n1Cc1ccc(Cl)cc1	-74.2*
O=C1CS/C(=N/N=C/c2ccccc2)N1Cc1ccco1	-81.3*
Cc1ccc(NC(=O)NC2=NN(c3ccccc3)C(=O)/C2=C2/CCCN2C)cc1	-62.7*
Clc1ccc2oc(-c3ccccc3)nc2c1	-151.2*
N#Cc1cc2cc3c(cc2nc1N1CCCCC1)OCCO3	-222.1*
Cc1ccc(-c2nnc(CCC(=O)NCC3C4CC5CC(C4)CC3C5)o2)s1 (centres undefined)	-170.2*
CC(C)(C)OC(=O)N/N=C\c1ccc[nH]1	-77.0*
Cc1c(C(=O)Nc2ccccn2)oc2ccccc12	-259.1*
Cc1ccc2oc(-c3ccc(NC(=O)c4cccnc4)cc3)nc2c1	-161.7*
SMILES	aSyn 5UTR act
C=C(C)CSc1nc2ncc(Cl)cc2[nH]1	-73.7*
CC1CC/C(=C\c2ccc3c(c2)OCO3)C(=O)/C1=C/c1ccc2c(c1)OCO2 (centres undefined)	-79.8*
O=C(Nc1ccc(Cl)cc1)c1ccc(-c2ccccn2)s1	-170.1*
CCn1c(=O)c(C(=O)Nc2ccccc2C)c(O)c2ccccc21	-80.5*
O=C(Nc1ccc(CN2CCOCC2)cc1)c1ccc(F)cc1	-116.8*
Cc1ccc(NC(=O)c2nsc(Cl)c2Cl)cc1	-112.7*
N/C(=N\OCc1ccccc1)c1nonc1N	-97.8*
O=C1/C(=C/c2ccccn2)SC(=S)N1CCc1ccccc1	-159.0*
Cc1ccc(NCc2ccccc2O)cc1C	-116.5*
Cc1cccc(Nc2nc(N)nc(CSC(=S)N3CCOCC3)n2)c1	-108.4*
Cc1ccc(C2CN=NC23CCc2ccccc2C3=O)cc1 (centres undefined)	-79.6*
Cn1c2ccccc2c2ncn(CCC3=CCCCC3)c(=O)c21	-157.9*
OC(c1cc(-c2ccc(C(F)(F)F)cc2)nc(C(F)(F)F)c1)C1CCCCN1 (centres undefined)	103.5
N#C/C(=C\c1ccc(OC(=O)c2ccc(Cl)s2)cc1)c1nc2ccccc2[nH]1	-287.4*
CC(=O)c1cccc(NC(=O)C(=O)Nc2cccc3ccccc23)c1	-195.4*
CCOC(=O)c1sc(NC(=O)CSc2nc3c(cc2C#N)CCCCCC3)c(C#N)c1C	-74.0*
